The record followed here is PMC7862700, “An all-to-all approach to the identification of sequence-specific readers for epigenetic DNA modifications on cytosine”.

Assay in all cases: DAPPL (digital affinity profiling via proximity ligation, sequencing); 10 mM Tris-HCl pH 7.5, 50 mM NaCl, 1 mM DTT, 4% glycerol, room temperature, 30 min; GST-TFs on glutathione beads, 16-mer random dsDNA library, 0.1% formaldehyde crosslink after washing; high values mean tight binding
One experiment deals with T1, FEV (Homo sapiens, UniProt Q99581 1-238).
T1 sequence: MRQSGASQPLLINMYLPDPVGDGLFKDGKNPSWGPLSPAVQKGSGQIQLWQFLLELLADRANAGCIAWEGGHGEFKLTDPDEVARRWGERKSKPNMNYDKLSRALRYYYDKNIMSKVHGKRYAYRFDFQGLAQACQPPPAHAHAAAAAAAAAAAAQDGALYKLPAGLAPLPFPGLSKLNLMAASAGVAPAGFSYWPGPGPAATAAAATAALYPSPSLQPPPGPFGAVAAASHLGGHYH
Conditions: protein: recombinant; tags: N-terminal GST; dsDNA, one strand shown. Summed up:
(§1)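 Human transcription factors were made in yeast as GST fusions, captured on glutathione beads and barcoded with DNA. With a tag-only sample included, the pool was incubated with 200 nmole of a random double-stranded 16-mer DNA library in Tris/NaCl/DTT/glycerol buffer at room temperature for 30 min, then crosslinked with 0.1% formaldehyde after washing, ligated by proximity, amplified and sequenced. For binding signal, each hexamer's read frequency for a factor is divided by its frequency for the tag-only sample.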

A further experiment addresses ETV5 (Homo sapiens, UniProt P41161 1-510). The settings on record: protein: recombinant; tags: N-terminal GST; dsDNA, one strand shown. Summed up:
as §1

A further experiment deals with HSF1 (Homo sapiens, UniProt Q00613 1-529). The settings on record: protein: recombinant; tags: N-terminal GST; chain copies: 3; dsDNA, one strand shown. Summed up: as §1
Chain of HSF1 (Q00613 whole entry): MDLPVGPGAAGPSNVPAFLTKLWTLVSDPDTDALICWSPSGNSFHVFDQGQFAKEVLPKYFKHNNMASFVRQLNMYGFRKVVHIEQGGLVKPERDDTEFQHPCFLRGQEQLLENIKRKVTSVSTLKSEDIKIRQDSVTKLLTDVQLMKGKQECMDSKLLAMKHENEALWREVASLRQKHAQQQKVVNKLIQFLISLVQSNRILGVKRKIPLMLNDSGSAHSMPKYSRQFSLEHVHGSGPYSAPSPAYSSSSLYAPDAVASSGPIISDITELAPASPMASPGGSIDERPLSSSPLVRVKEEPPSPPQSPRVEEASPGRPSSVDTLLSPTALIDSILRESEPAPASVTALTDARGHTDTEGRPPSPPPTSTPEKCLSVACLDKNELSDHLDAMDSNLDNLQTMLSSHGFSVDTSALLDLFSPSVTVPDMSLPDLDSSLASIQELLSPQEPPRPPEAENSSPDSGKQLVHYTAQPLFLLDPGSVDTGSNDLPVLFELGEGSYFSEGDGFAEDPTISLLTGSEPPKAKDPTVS
The target of the next experiment is T2, SPIC (Homo sapiens, UniProt Q8N5J4 1-248).
T2 sequence: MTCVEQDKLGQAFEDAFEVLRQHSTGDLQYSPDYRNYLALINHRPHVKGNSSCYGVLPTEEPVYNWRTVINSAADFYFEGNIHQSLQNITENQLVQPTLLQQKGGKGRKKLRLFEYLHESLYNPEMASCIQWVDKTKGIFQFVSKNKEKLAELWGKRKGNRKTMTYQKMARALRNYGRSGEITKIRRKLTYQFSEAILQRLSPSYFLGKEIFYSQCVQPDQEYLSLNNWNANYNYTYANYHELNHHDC
Conditions: protein: recombinant; tags: N-terminal GST; dsDNA, one strand shown. A digest of the protocol: as §1

The target of a further experiment is ELF4 (Homo sapiens, UniProt Q99607 1-663). The settings on record: protein: recombinant; tags: N-terminal GST; dsDNA, one strand shown. Summed up:
as §1

Another experiment deals with T3, ELK4 (Homo sapiens, UniProt P28324-2 1-405).
T3 sequence: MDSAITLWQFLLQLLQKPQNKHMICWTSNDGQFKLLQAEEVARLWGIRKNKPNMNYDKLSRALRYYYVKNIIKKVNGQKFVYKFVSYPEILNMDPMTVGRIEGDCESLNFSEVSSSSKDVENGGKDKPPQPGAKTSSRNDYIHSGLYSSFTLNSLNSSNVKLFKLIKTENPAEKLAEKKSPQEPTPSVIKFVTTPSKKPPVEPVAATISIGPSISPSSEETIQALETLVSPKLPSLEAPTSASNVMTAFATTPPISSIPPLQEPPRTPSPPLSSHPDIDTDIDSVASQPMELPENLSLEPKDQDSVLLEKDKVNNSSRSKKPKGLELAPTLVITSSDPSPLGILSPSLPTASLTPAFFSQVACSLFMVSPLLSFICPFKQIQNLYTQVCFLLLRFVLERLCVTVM
Conditions: protein: recombinant; tags: N-terminal GST; dsDNA, one strand shown. Summed up:
as §1

The next experiment addresses T4, ETV2 (Homo sapiens, UniProt O00321 1-342).
T4 sequence: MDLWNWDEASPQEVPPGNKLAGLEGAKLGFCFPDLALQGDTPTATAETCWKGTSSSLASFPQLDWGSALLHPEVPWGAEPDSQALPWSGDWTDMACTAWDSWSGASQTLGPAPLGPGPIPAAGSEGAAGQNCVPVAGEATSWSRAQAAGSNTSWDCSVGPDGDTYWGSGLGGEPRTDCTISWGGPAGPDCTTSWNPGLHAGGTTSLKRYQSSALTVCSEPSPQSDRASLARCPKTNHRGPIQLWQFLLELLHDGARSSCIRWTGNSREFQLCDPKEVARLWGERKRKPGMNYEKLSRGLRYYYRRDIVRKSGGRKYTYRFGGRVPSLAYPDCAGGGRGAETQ
Conditions: protein: recombinant; tags: N-terminal GST; dsDNA, one strand shown. A digest of the protocol:
as §1

For the next experiment, the target named is T5, ELF3 (Homo sapiens, UniProt P78545 1-371).
T5 sequence: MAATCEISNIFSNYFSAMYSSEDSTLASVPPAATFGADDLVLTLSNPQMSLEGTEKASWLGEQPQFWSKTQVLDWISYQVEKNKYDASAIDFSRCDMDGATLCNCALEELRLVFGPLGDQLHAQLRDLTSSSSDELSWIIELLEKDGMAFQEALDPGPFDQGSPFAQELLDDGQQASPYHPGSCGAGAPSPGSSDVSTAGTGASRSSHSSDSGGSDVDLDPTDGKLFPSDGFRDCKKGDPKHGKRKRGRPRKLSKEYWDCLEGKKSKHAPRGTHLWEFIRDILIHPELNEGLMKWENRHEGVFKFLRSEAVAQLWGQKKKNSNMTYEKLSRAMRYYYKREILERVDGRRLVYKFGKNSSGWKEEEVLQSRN
The settings on record: protein: recombinant; tags: N-terminal GST; dsDNA, one strand shown. Summed up: as §1

The target of the next experiment is CRX (Homo sapiens, UniProt O43186 1-299). Conditions: protein: recombinant; tags: N-terminal GST; dsDNA, one strand shown. Summed up:
as §1

Another experiment concerns the target ETV1 (Homo sapiens, UniProt P50549 1-477). The settings on record: protein: recombinant; tags: N-terminal GST; dsDNA, one strand shown. Summed up:
as §1

A further experiment has as its target T6, ERF (Homo sapiens, UniProt P50548 1-548).
T6 sequence: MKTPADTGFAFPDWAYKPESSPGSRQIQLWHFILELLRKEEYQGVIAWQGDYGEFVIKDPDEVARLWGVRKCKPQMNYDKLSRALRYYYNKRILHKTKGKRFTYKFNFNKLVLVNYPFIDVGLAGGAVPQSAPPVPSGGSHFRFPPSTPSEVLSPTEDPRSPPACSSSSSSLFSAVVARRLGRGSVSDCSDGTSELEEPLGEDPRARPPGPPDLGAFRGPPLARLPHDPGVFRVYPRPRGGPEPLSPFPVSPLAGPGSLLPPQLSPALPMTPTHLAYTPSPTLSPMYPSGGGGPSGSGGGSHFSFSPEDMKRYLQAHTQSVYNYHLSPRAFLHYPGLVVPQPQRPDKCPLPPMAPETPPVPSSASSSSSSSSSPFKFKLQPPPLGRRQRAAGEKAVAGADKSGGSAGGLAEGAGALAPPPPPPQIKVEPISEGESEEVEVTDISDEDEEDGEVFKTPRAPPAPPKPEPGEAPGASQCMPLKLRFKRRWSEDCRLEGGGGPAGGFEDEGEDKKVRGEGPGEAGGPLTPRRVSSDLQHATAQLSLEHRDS
Conditions: protein: recombinant; tags: N-terminal GST; dsDNA, one strand shown. A digest of the protocol:
as §1

The next experiment addresses T7, ETV3L (Homo sapiens, UniProt Q6ZN32 1-361).
T7 sequence: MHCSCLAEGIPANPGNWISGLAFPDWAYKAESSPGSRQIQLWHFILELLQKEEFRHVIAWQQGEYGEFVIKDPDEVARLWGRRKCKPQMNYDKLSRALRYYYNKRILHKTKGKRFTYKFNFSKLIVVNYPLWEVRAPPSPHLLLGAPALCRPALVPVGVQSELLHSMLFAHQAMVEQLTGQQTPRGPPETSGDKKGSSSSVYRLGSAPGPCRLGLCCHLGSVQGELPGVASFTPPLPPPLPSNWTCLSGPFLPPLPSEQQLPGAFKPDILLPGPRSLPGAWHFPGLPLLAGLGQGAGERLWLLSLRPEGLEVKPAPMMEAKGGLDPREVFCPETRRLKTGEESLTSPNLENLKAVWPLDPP
The settings on record: protein: recombinant; tags: N-terminal GST; dsDNA, one strand shown. A digest of the protocol: as §1

For the next experiment, the target named is T8, ETS2 (Homo sapiens, UniProt P15036 1-469).
T8 sequence: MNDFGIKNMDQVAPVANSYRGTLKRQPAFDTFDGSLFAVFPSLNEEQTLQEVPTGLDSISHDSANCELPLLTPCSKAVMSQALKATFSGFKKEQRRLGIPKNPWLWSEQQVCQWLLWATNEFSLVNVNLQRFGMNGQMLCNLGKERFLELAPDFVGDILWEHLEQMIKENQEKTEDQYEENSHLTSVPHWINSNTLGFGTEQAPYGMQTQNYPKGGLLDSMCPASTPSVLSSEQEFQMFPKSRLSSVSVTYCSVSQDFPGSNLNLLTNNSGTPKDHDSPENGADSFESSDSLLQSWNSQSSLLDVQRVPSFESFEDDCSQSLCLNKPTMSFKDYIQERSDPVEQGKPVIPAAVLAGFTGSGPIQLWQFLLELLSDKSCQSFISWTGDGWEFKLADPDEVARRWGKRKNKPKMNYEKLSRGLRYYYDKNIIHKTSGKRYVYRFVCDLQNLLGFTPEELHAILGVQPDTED
The settings on record: protein: recombinant; tags: N-terminal GST; dsDNA, one strand shown. A digest of the protocol: as §1

A further experiment has as its target T9, SPDEF (Homo sapiens, UniProt O95238 1-335).
T9 sequence: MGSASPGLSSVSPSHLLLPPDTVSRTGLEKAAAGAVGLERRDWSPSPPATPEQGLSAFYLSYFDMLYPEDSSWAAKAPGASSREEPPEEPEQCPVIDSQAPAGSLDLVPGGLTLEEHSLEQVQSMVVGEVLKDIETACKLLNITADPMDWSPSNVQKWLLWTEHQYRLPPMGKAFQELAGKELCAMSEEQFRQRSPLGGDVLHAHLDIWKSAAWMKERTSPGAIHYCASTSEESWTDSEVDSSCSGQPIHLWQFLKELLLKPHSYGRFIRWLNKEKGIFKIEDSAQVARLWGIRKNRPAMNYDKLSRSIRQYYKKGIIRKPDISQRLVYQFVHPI
The settings on record: protein: recombinant; tags: N-terminal GST; dsDNA, one strand shown. Summed up: as §1

The target in the next experiment is T10, ETV7 (Homo sapiens, UniProt Q9Y603 1-341).
T10 sequence: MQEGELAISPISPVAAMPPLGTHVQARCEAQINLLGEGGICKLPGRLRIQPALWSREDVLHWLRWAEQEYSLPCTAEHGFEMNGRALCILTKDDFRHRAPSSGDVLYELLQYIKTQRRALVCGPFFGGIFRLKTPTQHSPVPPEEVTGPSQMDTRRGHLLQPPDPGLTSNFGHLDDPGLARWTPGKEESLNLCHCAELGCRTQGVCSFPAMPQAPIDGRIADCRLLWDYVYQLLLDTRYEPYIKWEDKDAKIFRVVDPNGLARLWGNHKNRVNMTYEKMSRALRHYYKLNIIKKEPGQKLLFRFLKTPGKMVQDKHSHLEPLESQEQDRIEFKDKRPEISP
Conditions: protein: recombinant; tags: N-terminal GST; dsDNA, one strand shown. A digest of the protocol: as §1

In another experiment the target is T11, ELF5 (Homo sapiens, UniProt Q9UKW6-2 1-255).
T11 sequence: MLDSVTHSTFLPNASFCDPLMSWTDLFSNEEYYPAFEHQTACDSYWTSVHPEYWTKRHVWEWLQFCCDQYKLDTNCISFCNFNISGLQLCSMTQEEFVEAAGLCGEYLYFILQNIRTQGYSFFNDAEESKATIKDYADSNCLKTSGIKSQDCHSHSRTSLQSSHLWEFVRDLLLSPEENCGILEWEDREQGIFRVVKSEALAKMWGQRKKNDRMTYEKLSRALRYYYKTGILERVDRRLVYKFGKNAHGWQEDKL
The settings on record: protein: recombinant; tags: N-terminal GST; dsDNA, one strand shown. Summed up: as §1

Another experiment deals with T12, ETV3 (Homo sapiens, UniProt P41162-2 1-143).
T12 sequence: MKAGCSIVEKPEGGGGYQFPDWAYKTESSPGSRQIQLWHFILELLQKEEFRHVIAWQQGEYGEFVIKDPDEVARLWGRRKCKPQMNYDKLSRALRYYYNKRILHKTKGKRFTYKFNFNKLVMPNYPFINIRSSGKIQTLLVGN
Conditions: protein: recombinant; tags: N-terminal GST; dsDNA, one strand shown. A digest of the protocol: as §1

The target of a further experiment is ETV6 (Homo sapiens, UniProt P41212 1-452). Conditions: protein: recombinant; tags: N-terminal GST; dsDNA, one strand shown. Summed up:
as §1

Chain of CRX (O43186 whole entry): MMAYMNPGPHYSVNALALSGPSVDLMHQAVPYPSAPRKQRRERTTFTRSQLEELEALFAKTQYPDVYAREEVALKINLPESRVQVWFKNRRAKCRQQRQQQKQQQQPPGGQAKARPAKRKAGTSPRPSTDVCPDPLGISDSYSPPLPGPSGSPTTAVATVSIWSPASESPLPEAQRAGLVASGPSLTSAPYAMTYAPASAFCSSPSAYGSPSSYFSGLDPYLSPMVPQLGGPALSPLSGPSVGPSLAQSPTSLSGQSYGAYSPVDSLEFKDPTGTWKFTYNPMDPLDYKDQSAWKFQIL
Chain of ETV5 (P41161 whole entry): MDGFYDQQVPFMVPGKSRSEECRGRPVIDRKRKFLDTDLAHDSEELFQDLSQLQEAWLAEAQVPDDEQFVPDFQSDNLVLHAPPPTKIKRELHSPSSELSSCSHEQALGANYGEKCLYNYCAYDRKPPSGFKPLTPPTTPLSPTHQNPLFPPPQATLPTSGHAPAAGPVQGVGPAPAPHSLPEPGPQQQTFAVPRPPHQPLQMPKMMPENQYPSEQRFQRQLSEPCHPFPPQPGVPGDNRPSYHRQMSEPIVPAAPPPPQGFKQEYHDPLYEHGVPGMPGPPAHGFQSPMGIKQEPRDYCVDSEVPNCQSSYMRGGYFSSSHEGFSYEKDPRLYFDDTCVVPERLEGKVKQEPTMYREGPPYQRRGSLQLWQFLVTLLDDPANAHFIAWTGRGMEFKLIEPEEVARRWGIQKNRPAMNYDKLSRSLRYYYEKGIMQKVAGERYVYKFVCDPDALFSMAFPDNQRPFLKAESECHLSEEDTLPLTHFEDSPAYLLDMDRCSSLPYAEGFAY
Chain of ELF4 (Q99607 whole entry): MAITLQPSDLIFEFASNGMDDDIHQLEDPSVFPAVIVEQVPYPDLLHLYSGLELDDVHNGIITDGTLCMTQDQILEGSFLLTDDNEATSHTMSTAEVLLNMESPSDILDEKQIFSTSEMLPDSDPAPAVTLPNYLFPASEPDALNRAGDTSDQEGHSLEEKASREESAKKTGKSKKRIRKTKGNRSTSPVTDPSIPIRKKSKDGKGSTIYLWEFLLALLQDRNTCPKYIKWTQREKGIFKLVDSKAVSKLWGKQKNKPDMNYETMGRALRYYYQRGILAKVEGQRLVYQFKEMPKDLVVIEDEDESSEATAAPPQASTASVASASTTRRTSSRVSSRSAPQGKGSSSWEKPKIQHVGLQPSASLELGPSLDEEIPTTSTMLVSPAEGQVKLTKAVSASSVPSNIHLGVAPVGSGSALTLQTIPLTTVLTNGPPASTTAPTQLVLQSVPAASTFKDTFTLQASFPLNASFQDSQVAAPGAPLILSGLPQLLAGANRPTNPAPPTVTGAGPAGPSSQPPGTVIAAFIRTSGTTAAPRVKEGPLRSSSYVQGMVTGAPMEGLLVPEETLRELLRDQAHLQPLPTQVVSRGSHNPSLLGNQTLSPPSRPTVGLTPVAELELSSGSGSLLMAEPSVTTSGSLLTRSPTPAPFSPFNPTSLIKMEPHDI
Chain of ETV6 (P41212 whole entry): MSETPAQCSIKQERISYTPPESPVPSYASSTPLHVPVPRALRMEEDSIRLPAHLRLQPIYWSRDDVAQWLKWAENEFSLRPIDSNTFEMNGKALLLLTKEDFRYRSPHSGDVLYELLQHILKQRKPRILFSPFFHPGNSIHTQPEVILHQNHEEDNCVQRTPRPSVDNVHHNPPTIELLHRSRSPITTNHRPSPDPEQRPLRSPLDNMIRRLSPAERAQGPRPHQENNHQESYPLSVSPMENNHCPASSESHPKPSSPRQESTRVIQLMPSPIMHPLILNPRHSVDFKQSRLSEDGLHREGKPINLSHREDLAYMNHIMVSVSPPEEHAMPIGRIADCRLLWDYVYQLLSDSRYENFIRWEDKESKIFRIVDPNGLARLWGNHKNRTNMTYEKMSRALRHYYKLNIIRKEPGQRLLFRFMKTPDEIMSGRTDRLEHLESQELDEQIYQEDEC
Chain of ETV1 (P50549 whole entry): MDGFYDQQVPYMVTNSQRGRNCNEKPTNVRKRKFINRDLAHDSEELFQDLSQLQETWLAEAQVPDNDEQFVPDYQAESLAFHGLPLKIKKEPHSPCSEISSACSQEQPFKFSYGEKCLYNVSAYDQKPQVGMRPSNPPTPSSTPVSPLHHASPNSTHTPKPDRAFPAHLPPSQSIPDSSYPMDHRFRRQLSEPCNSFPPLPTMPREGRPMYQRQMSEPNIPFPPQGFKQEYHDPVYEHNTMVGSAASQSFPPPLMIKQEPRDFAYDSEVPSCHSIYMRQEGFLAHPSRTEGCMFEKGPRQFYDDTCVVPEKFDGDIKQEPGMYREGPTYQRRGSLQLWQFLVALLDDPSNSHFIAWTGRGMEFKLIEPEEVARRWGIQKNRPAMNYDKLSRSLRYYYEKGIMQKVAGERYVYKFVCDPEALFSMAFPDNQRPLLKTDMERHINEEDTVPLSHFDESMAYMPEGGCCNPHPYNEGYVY

Consider TATAGT, for which the binding signal with FEV was 1.03 fold enrichment (6-mer frequency, TF over GST control); with ETV5, 1.11 fold enrichment (6-mer frequency, TF over GST control); with HSF1, 1.07 fold enrichment (6-mer frequency, TF over GST control); with SPIC it was 1.09 fold enrichment (6-mer frequency, TF over GST control); with ELF4, 1.03 fold enrichment (6-mer frequency, TF over GST control); in the experiment with ELK4, 1.31 fold enrichment (6-mer frequency, TF over GST control). The binding signal in the experiment with ETV2 was 1.12 fold enrichment (6-mer frequency, TF over GST control); with ELF3 it was 1.28 fold enrichment (6-mer frequency, TF over GST control); in the experiment with CRX, 1.34 fold enrichment (6-mer frequency, TF over GST control); in the experiment with ETV1, 1.11 fold enrichment (6-mer frequency, TF over GST control); with ERF, 1.16 fold enrichment (6-mer frequency, TF over GST control); in the experiment with ETV3L, 1.06 fold enrichment (6-mer frequency, TF over GST control). Further, the binding signal was 1.02 fold enrichment (6-mer frequency, TF over GST control) in the experiment with ETS2; 1.02 fold enrichment (6-mer frequency, TF over GST control) with SPDEF; 1.2 fold enrichment (6-mer frequency, TF over GST control) in the experiment with ETV7; 1.04 fold enrichment (6-mer frequency, TF over GST control) with ELF5; 1.06 fold enrichment (6-mer frequency, TF over GST control) in the experiment with ETV3; 1.09 fold enrichment (6-mer frequency, TF over GST control) in the experiment with ETV6.
